Only some compounds are listed: those with a hit (about 19% of all), similar ones and a draw of the others.
TDP1 cell CPT = qHTS for Inhibitors of human tyrosyl-DNA phosphodiesterase 1 (TDP1): qHTS in cells in presence of CPT; chicken DT40 Tdp1-/-;hTDP1 cells + 20 nM CPT, ATP luminescence, 48 h; Potency, µM (highest dose often 46.2 µM), for inactives: top-dose activity change, negative = growth inhibition, most hits filed as inhibitors; 420,000 tested, 12% active; AID 686979, 2013; further: potency means the concentration at half of the fitted maximal effect; on the % scale 0 is the no-effect control and ±100 the full control effect; nearly all actives have a fitted effect of over 55% in size
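Chicken DT40 Tdp1-/- cells stably complemented with human TDP1 were seeded at 400 cells/well in medium containing 20 nM camptothecin, exposed to pin-transferred compounds, and grown at 37 °C for at least 48 hr. Viability was read as ATP luminescence.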
TGFb inhibitor = qHTS for Inhibitors of TGF-b; HepG2 CAGA-GFP TGF-b/SMAD3 reporter, GFP fluorescence, 18 h; TGF-beta stimulated, 500 pg/mL final; Potency, µM (highest dose often 46.1 µM), for the others: top-dose activity, negative = inhibition, most hits filed as inhibitors; 410,000 tested, 1.2% active; further: potency means the concentration at half of the fitted maximal effect; on the % scale 0 is the no-effect control and ±100 the full control effect; nearly all actives have a fitted effect of over 65% in size
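HEPG2 CAGA-GFP, 1000 cells/well; 2 h settle, 37 C; cpd via pin tool; TGF-b 500 pg/mL final; 18 h, 37 C; GFP imaging ex488/em500-530; %Activity normalised to -TGF-b and +DMSO controls; CRC fit, curve class.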
IL1B secr inh = qHTS for Inhibitors of Inflammasome Signaling: IL-1-beta AlphaLISA Primary Screen | THP-1 LPS/ATP IL-1B secretion, AlphaLISA, 16 h; hits give low values | activity change, % at 57.5 µM | 360,000 tested, 4.7% active; in the data active means activity change below about -50%; inconclusive means mostly about -30% to -49%; further: on the % scale 0 is the no-effect control and ±100 the full control effect
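THP-1 cells pretreated 1 hr with compounds (up to 57.5 uM final), then stimulated with LPS (250 ng/mL final) plus ATP (1.25 mM final); secreted IL-1B measured by AlphaLISA after 16 hr, decreased signal indicating inhibition.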
TDP1 cell noCPT = qHTS for Inhibitors of human tyrosyl-DNA phosphodiesterase 1 (TDP1): qHTS in cells in absence of CPT | AID 686978, 2013 | Potency, µM (doses to about 46.2 µM), for inactives: at the highest dose activity change, negative = growth inhibition, most hits filed as inhibitors | DT40 Tdp1-/- hTDP1 cells, no CPT, ATP luminescence, 48 h | 420,000 tested, 15% active; further: potency means the concentration at half of the fitted maximal effect; on the % scale 0 is the no-effect control and ±100 the full control effect; nearly all actives have a fitted effect of over 55% in size
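Cells were dispensed at 400 per well, compounds added by pin tool, plates incubated ≥48 hr at 37 °C, then CellTiter-Glo added for 30 min at room temperature before luminescence reading. Line: DT40 Tdp1-/- complemented with hTDP1; camptothecin omitted.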
HepG2 tox = qHTS for Inhibitors of TGF-b: Cytotox Counterscreen; HepG2 CAGA-GFP viability, ATP luminescence, 18 h; Potency, µM (series often up to 46.1 µM), without a hit: at the top dose activity change, negative = cytotoxicity, most hits filed as cytotoxic; 410,000 tested, 0.76% active; further: potency means the concentration at half of the fitted maximal effect
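HepG2 CAGA-GFP cells (1000/well, DMEM with 1% FBS) received compound, then TGF-beta at 500 pg/mL final, and were incubated 18 hours at 37 degrees C. Viability was read by CellTiter-Glo luminescence. Media-only wells were set as complete cell-killing and DMSO as no toxicity.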
S-ASM inh = Inhibitors of Secretory Acid Sphingomyelinase (S-ASM): qHTS. 340,000 tested, 0.006% active. Sphingomyelin phosphodiesterase (Homo sapiens), P17405. Potency, µM (titrated, usually from 57.5 µM), without a hit: top-dose activity change, negative = inhibition, hits mostly inhibitors. placental ASM, HMU-PC fluorogenic substrate, 60 min. AID 504937, 2011; further: potency means the concentration at half of the fitted maximal effect
Target sequence (P17405 47-631 limits assumed): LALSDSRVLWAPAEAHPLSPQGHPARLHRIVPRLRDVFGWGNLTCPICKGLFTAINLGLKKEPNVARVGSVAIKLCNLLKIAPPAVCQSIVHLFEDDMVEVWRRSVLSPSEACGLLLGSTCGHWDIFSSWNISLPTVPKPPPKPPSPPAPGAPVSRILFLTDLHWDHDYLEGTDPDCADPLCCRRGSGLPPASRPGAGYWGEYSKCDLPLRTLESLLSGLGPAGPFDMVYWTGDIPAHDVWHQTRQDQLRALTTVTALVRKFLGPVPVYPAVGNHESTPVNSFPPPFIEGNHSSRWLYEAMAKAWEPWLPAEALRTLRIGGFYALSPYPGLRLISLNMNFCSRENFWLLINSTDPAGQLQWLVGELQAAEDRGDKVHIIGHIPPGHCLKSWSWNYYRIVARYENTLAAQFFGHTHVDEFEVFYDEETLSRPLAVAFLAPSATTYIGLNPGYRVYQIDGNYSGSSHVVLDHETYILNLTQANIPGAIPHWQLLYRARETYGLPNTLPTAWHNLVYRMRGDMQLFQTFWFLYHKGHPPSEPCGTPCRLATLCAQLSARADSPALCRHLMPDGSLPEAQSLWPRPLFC
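qHTS format. ASM enzyme prepared from human placenta hydrolyses the fluorogenic substrate HMU-PC0 (9 uM final) over 60 min at 37 °C after a 10 min compound preincubation.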
An asterisk follows results filed as active; i = inactive; ? = inconclusive; / = no result shown; ! = a repeat was not active. Unless noted, the call rests on the fitted dose curve; in most records, active means well fitted curve in the direction sought with a large enough effect; inconclusive means small, poorly fitted or top-dose-only effect, or another doubt; inactive means no such curve, though single readings can be large; an effect the other way counts as inactive or inconclusive.

SMILES	TDP1 cell CPT	TGFb inhibitor	IL1B secr inh	TDP1 cell noCPT	HepG2 tox	S-ASM inh
COc1cccc(/C=C/C(=O)OCC(=O)NCCNC(=O)COC(=O)/C=C/c2cccc(OC)c2)c1	?	-0.4%	32.8	?	-0.8%	-2.5%
Cc1ccccc1NC(=O)CSc1nc(-c2ccccc2C)nc2cc(=O)[nH]n12	-10.0%	3.55µM*	/	?	-38.2%	/
CCCCN(C)C(=O)CCC(=O)NNc1nc2ccccc2c2nc(C)nn12	-28.1%	-11.2%	1.1	-20.0%	2.0%	-2.3%
CC(C)Cn1c(=O)c2ccccc2n2c(CCC(=O)NCc3ccc(Cl)cc3)nnc12	?	1.0%	/	-21.8%	-5.4%	/
CCc1c(C)sc(NC(=O)c2ccoc2C)c1C(N)=O	?	-10.7%	-56.2*	?	-3.3%	0.7%
CCOc1ncccc1C(=O)NNC(=O)c1cccc(S(=O)(=O)N2CCOCC2)c1	-8.6%	-16.1%	-6.4	-13.9%	1.4%	4.4%
CC(=O)c1c(C)oc2ccc(N(C(=O)Oc3ccccc3)S(=O)(=O)c3ccc(Br)cc3)cc12	-7.6%	9.9%	/	22.2%	-5.9%	/
CCOC(=O)N1CCc2c(sc(NCc3cccc(F)c3)c2C(=O)Nc2ccc(OC)cc2)C1	?	?	/	16.4µM*	-22.6%	/
COc1ccc(C(=O)NCCSc2ccccc2)cc1	-13.4%	-1.1%	-13.9	-19.4%	-16.3%	-1.0%
O=C(C1CC(=O)N(c2ccc3c(c2)OCCO3)C1)N1CCN(S(=O)(=O)c2cccc(F)c2)CC1 (configuration not stated)	-12.3%	?	8.3	?	3.6%	5.1%
C=CCNc1nc(C(=O)OCC)nc2ccccc12	-4.7%	-6.5%	-9.9	-20.0%	-46.6%	0.0%
Cc1ccccc1CN1C(=O)c2ccccc2Sc2ccc(C(=O)NCCc3ccccc3)cc21	16.4µM*	?	/	20.6µM*	-21.5%	/
O=C1/C(=C/c2ccncc2)N=C2CCCCCN12	-8.2%	8.9%	5.2	-10.9%	-8.1%	118.4%
CCC(C)N1CCN(C(=O)C2CCN(S(=O)(=O)c3c(C)noc3/C=C/c3ccco3)CC2)CC1 (configuration not stated)	?	-13.4%	?	?	-18.5%	-1.1%
CCN(CC)CCCNc1ccc2ncn3c4ccc(O)cc4c(=O)c1c23	0.146µM*	16.1%	-92.6*	0.146µM*	-28.7%	-0.2%
COc1ccc(NC(=O)CSc2n[nH]c(=O)n2Cc2ccccc2)cc1Cl	?	5.9%	-3.9	?	-0.6%	-1.0%
CCOc1ccc(/C=C(\C#N)C(=O)Nc2sc3c(c2C(=O)OC)CCC3)cc1OC	2.9%	0.1%	/	7.1%	-4.1%	/
CC(=O)NC(c1ccc(F)c(F)c1)c1nc(-c2cccc(F)c2)cs1 (configuration not stated)	20.6µM*	9.2%	-15.8	-25.9%	-9.5%	/
C[C@@H](C(=O)N[C@@H](Cc1ccccc1)C(=O)O)n1nnc2ccccc2c1=O	-3.9%	-0.1%	-17.0	23.7%	8.6%	0.8%
Cc1cc2oc3cc(NCCC4CCCN4C)ccc3c(=O)c2cc1C (configuration not stated)	8.2µM*	?	-85.3*	5.8µM*	-80.2%	i
COc1ccccc1NC(CC(=O)c1ccccc1)C(=O)OCC(=O)c1ccc(C)c(C)c1 (configuration not stated)	10.3µM*	31.7%	4.9	16.4µM*	-2.1%	1.6%
O=S(=O)(c1cnc[nH]1)N1CCc2ccccc21	?	1.1%	17.9	23.1µM*	11.7%	-0.4%
O=C1CC(c2ccc3c(c2)OCCO3)Oc2ccccc21 (configuration not stated)	?	17.2%	-12.3	-19.9%	-3.8%	0.1%
CC(c1ccon1)N(C)Cc1cn(Cc2ccccc2)nc1-c1ccc2c(c1)OCO2 (configuration not stated)	18.4µM*	-0.4%	-29.0	?	-21.7%	-0.3%
COc1ccc(/C=N\NC(=S)SCN2C(=O)C3CCC(C)(C2=O)C3(C)C)cc1 (configuration not stated)	-22.0%	-10.5%	6.3	-24.6%	-16.7%	-10.7%
SMILES	TDP1 cell CPT	TGFb inhibitor	IL1B secr inh	TDP1 cell noCPT	HepG2 tox	S-ASM inh
S=c1[nH]nc(-c2ccc(Cl)cc2)n1/N=C/C=C/c1ccco1	?	-11.6%	12.3	20.6µM*	-25.5%	-7.6%
Cc1cc(N2CCN(C)CC2)nc2ccc(NC(=O)c3ccc(C(C)(C)C)cc3)cc12	7.31µM*	?	/	4.61µM*	12.6µM*	/
CCc1nc2ccc(C(=O)Nc3ccc(OC)c(OC)c3)cn2c1N(C)CCC(C)C	?	14.1µM*	?	?	20µM*	/
O=C(O)CC1(CC(=O)Nc2cc(F)ccc2Cl)CCCCC1	-12.4%	-31.9%	3.0	-5.2%	-23.9%	0.9%
COc1ccc(CN2CCN(CCSc3ccc(C)cc3)CC2)c(OC)c1OC	?	?	-1.1	?	-26.9%	-0.9%
C#CCN(C[C@H]1[C@H](OC(=O)NCc2ccc(OC)c(OC)c2)[C@H](OC(=O)NCc2ccc(OC)c(OC)c2)C[C@@H](C(=O)OC)[C@H]1C(=O)OC)S(=O)(=O)c1ccc(C)cc1	20.6µM*	8.1%	-13.6	13µM*	2.9%	/
O=C(CCl)Nc1cc(SCC(O)CO)cc([N+](=O)[O-])c1 (configuration not stated)	4.61µM*	2.82µM*	-101.3*	?	-89.9%	-4.5%
COc1ccc(-c2[nH]ncc2C(=O)NCc2cccc(Cl)c2)cc1	3.5%	/	/	?	-8.6%	/
CCN(CC)CCCNC(=O)c1cc(-c2ccccc2)c(N2CCCCC2)s1	?	3.8%	-9.5	14.6µM*	10.4%	-6.7%
COC(=O)c1cc(C)nc2c1c(=O)nc(SCc1ccccc1Cl)n2C1CC1	-19.9%	22.4%	/	-6.1%	13.3%	/
Cc1ccccc1NC(=S)N1CCN(c2ccccc2)CC1	-15.9%	5.2%	10.4	1.9%	-3.8%	-1.9%
